This note sets out measurements from ChEMBL document CHEMBL1961873, “Compounds: GSK PKIS; Assays: Nanosyn kinase panel” (2012).

Assay [1] deals with Casein kinase I isoform gamma-2 (Homo sapiens) (UniProt P78368). The settings on record: at 1 µM.
The target of assay [2] is Casein kinase I isoform gamma-3 (Homo sapiens) (UniProt Q9Y6M4). Conditions: at 0.1 µM.
Assay [3] shares this target. Conditions: at 1 µM.
The target of assay [4] is Cyclin-dependent kinase 1 (Homo sapiens) (UniProt P06493). The settings on record: at 0.1 µM.
For assay [5] the target is unchanged. The settings on record: at 1 µM.
Assay [6] has as its target Cyclin-dependent kinase 2 (Homo sapiens) (UniProt P24941). Conditions: at 0.1 µM.
Assay [7] has the same target. Conditions: at 1 µM.
For assay [8] the target is unchanged. The settings on record: at 0.1 µM. This is another data set of the same source.
Assay [9] shares this target. Conditions: at 1 µM. This is another data set of the same source.
The target in assay [10] is T1, CDK3/Cyclin E (Homo sapiens) (UniProt P24864+Q00526). The settings on record: at 0.1 µM.
Assay [11] concerns the target T1, CDK3/Cyclin E (Homo sapiens). Conditions: at 1 µM.
Assay [12] addresses Cyclin-dependent kinase 4 (Homo sapiens) (UniProt P11802). Conditions: at 0.1 µM.
For assay [13] the target is unchanged. The settings on record: at 1 µM.
The target in assay [14] is Cyclin-dependent kinase 5 (Homo sapiens) (UniProt Q00535). The settings on record: at 0.1 µM.
Assay [15] shares this target. The settings on record: at 1 µM.
Assay [16] has as its target Cyclin-dependent kinase 6 (Homo sapiens) (UniProt Q00534). The settings on record: at 0.1 µM.
The target is the same in assay [17]. The settings on record: at 1 µM.
Assay [18] concerns the target Dual specificity protein kinase CLK2 (Homo sapiens) (UniProt P49760). The settings on record: at 0.1 µM.
The target is the same in assay [19]. The settings on record: at 1 µM.
The target in assay [20] is Dual specificity protein kinase CLK3 (Homo sapiens) (UniProt P49761). The settings on record: at 0.1 µM.
Sequence of Dual specificity protein kinase CLK3 (Homo sapiens) (P49761 whole entry, looked up): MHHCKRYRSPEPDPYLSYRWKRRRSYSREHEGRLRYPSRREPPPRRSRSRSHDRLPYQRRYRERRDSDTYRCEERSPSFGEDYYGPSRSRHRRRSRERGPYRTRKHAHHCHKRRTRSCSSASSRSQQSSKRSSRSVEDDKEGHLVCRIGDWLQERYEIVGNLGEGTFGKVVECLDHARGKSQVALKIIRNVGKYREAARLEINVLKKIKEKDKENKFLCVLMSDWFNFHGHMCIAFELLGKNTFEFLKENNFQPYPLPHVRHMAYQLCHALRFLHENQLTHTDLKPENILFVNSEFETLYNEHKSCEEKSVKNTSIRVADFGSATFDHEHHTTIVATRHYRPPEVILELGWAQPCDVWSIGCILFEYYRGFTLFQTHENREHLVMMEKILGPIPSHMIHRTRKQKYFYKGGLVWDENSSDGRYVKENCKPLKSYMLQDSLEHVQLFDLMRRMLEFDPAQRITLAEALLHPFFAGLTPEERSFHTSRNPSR

Sequence of Casein kinase I isoform gamma-3 (Homo sapiens) (Q9Y6M4 whole entry, looked up, canonical isoform): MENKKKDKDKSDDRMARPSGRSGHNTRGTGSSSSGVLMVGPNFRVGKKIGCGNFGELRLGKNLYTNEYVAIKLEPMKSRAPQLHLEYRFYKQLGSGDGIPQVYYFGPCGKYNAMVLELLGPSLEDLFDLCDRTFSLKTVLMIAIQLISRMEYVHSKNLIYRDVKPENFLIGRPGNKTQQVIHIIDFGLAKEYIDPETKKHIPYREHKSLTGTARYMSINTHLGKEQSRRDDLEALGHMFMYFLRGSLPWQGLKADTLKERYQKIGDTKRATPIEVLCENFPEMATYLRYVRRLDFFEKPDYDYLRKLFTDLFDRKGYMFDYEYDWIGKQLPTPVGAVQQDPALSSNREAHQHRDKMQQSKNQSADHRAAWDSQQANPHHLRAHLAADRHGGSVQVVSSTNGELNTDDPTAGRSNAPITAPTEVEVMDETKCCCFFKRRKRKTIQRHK
Sequence of Dual specificity protein kinase CLK2 (Homo sapiens) (P49760 whole entry, looked up): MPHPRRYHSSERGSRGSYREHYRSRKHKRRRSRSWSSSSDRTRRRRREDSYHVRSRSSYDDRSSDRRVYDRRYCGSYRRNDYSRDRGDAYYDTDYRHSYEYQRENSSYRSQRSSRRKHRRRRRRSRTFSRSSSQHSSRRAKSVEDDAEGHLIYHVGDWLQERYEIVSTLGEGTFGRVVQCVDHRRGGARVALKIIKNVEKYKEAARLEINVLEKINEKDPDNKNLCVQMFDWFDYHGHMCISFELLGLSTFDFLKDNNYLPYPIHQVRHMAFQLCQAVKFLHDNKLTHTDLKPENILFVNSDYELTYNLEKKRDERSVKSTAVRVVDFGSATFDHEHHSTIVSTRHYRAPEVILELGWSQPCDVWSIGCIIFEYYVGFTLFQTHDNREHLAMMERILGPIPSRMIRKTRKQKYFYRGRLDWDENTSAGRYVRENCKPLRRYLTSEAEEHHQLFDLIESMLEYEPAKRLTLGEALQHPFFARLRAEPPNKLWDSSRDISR
Sequence of Cyclin-dependent kinase 5 (Homo sapiens) (Q00535 whole entry, looked up): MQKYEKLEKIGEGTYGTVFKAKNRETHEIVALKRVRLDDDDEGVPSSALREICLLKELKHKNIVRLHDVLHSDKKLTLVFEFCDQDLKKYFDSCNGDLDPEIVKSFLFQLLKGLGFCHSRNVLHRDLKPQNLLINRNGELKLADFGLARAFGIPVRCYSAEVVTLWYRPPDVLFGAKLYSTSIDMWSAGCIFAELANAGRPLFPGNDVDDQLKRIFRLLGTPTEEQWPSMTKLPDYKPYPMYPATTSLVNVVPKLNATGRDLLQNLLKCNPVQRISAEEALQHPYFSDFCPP
Sequence of Casein kinase I isoform gamma-2 (Homo sapiens) (P78368 whole entry, looked up, canonical isoform): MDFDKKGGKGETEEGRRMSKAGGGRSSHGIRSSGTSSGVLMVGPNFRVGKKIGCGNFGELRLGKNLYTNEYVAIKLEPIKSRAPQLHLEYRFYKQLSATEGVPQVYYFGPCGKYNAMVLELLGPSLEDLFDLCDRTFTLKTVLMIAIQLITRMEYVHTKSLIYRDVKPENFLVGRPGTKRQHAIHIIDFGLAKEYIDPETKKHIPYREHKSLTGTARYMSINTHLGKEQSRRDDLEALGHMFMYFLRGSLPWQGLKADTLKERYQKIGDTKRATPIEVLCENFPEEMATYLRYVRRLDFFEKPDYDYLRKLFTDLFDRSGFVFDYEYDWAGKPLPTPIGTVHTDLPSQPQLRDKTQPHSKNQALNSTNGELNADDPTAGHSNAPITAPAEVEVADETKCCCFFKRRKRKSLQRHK
T1 sequence (P24864 whole entry, looked up): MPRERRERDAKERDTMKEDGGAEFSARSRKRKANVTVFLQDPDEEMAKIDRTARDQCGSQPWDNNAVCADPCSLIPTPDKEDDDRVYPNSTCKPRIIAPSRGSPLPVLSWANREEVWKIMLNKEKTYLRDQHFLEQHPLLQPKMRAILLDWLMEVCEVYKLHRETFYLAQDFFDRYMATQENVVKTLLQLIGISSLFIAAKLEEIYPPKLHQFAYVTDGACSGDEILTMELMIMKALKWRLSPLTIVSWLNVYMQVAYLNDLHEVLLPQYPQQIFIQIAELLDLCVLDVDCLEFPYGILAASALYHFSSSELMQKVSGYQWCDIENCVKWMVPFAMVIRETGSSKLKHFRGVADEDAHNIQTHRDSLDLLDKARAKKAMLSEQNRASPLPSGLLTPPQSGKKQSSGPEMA
T1 sequence (Q00526 whole entry, looked up): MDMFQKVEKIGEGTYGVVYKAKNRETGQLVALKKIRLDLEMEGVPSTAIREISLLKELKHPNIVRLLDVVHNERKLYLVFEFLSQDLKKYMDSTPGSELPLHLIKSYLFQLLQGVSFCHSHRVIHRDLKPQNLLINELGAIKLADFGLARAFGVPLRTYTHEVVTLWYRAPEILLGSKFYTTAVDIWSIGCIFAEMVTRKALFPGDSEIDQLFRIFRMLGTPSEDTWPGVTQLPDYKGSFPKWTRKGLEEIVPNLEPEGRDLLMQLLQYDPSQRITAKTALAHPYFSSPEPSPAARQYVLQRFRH
Sequence of Cyclin-dependent kinase 1 (Homo sapiens) (P06493 whole entry, looked up): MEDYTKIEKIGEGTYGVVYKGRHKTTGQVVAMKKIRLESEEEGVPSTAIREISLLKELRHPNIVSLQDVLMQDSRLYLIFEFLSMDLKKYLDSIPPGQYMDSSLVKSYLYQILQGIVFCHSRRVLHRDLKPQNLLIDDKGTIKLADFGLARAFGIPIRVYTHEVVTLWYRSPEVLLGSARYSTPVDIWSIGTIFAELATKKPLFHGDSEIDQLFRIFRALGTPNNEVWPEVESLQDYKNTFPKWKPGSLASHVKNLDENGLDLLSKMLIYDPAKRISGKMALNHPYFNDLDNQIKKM
Sequence of Cyclin-dependent kinase 6 (Homo sapiens) (Q00534 whole entry): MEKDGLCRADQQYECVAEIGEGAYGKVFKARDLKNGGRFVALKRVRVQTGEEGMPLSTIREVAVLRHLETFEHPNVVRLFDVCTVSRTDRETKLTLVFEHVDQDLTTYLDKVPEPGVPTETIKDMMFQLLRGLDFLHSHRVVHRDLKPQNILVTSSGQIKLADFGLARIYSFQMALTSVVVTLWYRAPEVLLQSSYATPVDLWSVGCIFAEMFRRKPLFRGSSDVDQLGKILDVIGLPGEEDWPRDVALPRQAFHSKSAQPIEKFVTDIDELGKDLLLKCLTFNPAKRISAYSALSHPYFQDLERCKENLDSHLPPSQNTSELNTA
Sequence of Cyclin-dependent kinase 4 (Homo sapiens) (P11802 whole entry): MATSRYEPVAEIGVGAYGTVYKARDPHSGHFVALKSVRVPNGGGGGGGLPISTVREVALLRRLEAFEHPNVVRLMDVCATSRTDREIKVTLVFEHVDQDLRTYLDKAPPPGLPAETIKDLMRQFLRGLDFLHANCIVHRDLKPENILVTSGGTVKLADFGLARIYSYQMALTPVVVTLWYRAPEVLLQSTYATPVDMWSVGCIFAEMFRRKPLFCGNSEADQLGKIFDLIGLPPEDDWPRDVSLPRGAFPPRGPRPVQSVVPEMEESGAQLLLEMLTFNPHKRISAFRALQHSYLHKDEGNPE

`c1ccc(-c2nc3n(c2-c2ccc4c(c2)OCO4)CCC3)nc1`: the inhibition in [1] came out at 1.81%; in [2], 0.57%; in assay [3] it was 4.18%; in assay [4], 0.17%; in [5] it was 1.42%; in assay [6] it was 1.58%. The inhibition in assay [7] was -5.6%; in assay [8], 2.41%; in assay [9], 3.84%; in [10] it was 2.37%; in assay [11], 0.43%; in assay [12] it was 2.02%. The inhibition in assay [13] is 2.7%; in [14] it was 0.64%; in assay [15], 1.86%; in assay [16], -1.72%; in assay [17] it was 3.55%; in assay [18] it was 0.44%. Further, the inhibition in assay [19] was -1.18%; in assay [20] it was 3.62%.
With `NS(=O)(=O)c1ccc(Nc2ncc(-c3ccccc3)o2)cc1`, the inhibition in assay [1] is 4.34%; in assay [2] it was 3.53%; in [3], 3.96%; in [4], 19.7%; in assay [5] it was 66.2%; in assay [6], 48.2%. Also, the inhibition amounted to 109% in assay [7]; 56.2% in assay [8]; 86.8% in [9]; 44.6% in [10]; 77.2% in [11]; 9.25% in assay [12]. The inhibition was found to be 26.5% in [13]; 23.8% in assay [14]; 70.3% in assay [15]; 13.1% in [16]; 48.6% in assay [17]; 1.81% in assay [18]. In addition, the values for the inhibition in [19] and in assay [20] were 1.67% and 2.28%, respectively.
Turning to `Fc1ccc(-c2nn3ccccc3c2-c2ccncc2)cc1`, the inhibition was found to be 7.48% in assay [1]; 0.7% in assay [2]; 15.1% in assay [3]; 0.74% in assay [4]; 1.96% in assay [5]; 2.05% in assay [6]. Also, the inhibition in assay [7] was 2.06%; in assay [8], 1.19%; in assay [9] it was 2.02%; in [10], 0.78%; in [11], -1.11%; in assay [12], 1.37%. Also, the inhibition was 2.18% in assay [13]; 0.46% in assay [14]; 0.96% in [15]; -1.88% in assay [16]; 2.7% in assay [17]; 0.24% in [18]. The inhibition in assay [19] amounted to 1.47%; in assay [20], 0.63%.
On to `NC(=O)c1sc(-n2cnc3ccc(C(F)(F)F)cc32)cc1OCc1ccccc1Br`, for which the inhibition in assay [1] was 4.58%; in assay [2], 1.35%; in assay [3] it was 2.37%; in assay [4], -0.53%; in assay [5] it was 1.01%; in assay [6], 1.25%. The inhibition was 1.52% in assay [7]; 1.94% in assay [8]; 3.25% in [9]; 1.2% in assay [10]; -2.34% in assay [11]; 1.68% in [12]. Besides, the inhibition in [13] is 2.94%; in assay [14], -0.39%; in assay [15], -0.71%; in assay [16], -0.29%; in [17], 1.76%; in assay [18] it was 3.14%. For the same compound, the inhibition in [19] was 27.6%; in [20], 2.31%.
Turning to `CN1CCC(n2cnc(-c3ccc(F)cc3)c2-c2ccnc(N)n2)CC1`, the inhibition in assay [1] worked out at 4.69%; in assay [2] it was 0.53%; in assay [3] it was 10.3%; in [4] it was 0.23%; in assay [5], 2%; in assay [6], 0.76%. Also, the inhibition in [7] was 1.07%; in assay [8], 1.45%; in [9], 2.89%; in [10], 1.57%; in [11], -0.17%; in assay [12], 0.29%. The inhibition in [13] was 1.34%; in [14] it was 0.36%; in [15], 1.02%; in assay [16], 1.87%; in assay [17], 0.65%; in assay [18] it was 2.8%. The inhibition in [19] is 13.8%; in assay [20] it was 0.99%.
As to `Cc1ccc(O)cc1Nc1ccnc2cc(-c3ccccn3)ccc12`, the inhibition in assay [1] was 6.53%; in assay [2] it was 4.03%; in assay [3] it was 6.72%; in [4], 0.02%; in [5] it was 1.83%; in assay [6], 0.84%. Besides, the inhibition was 6.62% in assay [7]; 3.98% in [8]; 4.84% in [9]; 1.95% in [10]; -0.7% in assay [11]; 3.48% in assay [12]. In addition, the inhibition in assay [13] amounted to 4.45%; in assay [14], 0.73%; in assay [15] it was 1.9%; in assay [16], 1.92%; in assay [17] it was 4.31%; in assay [18], 1.89%. For the same compound, the inhibition in assay [19] was determined as 3.5%; in assay [20] it was 2.09%.
With `COC(=O)c1sc(-n2cnc3cc(OC)c(OC)cc32)cc1OCc1ccccc1C(F)(F)F`, the inhibition in [1] was 4.73%; in assay [2], 3.9%; in [3] it was 2.94%; in assay [4], -0.15%; in [5] it was 1.15%; in assay [6] it was 1.51%. In addition, the inhibition is 3.81% in assay [7]; 4.73% in [8]; 8.33% in assay [9]; 3.47% in assay [10]; -1.85% in assay [11]; 2.28% in assay [12]. Moreover, the inhibition in assay [13] was 3.18%; in assay [14] it was 1.35%; in assay [15], 2.46%; in assay [16], -2.2%; in assay [17], 5.15%; in [18], 1.6%. Moreover, the inhibition came to 2.65% in assay [19] and 0.11% in assay [20].
For `Cc1ccc2c(-c3ccnc(Nc4ccccc4)n3)c(-c3ccc(F)cc3)nn2n1`, the inhibition was 36.6% in [1]; 7.8% in [2]; 51.5% in assay [3]; -0.23% in assay [4]; 1.56% in assay [5]; 2.27% in assay [6]. The inhibition turned out to be 0.79% in assay [7]; 2.35% in [8]; 5.57% in assay [9]; 2.45% in [10]; 2.55% in [11]; 6.51% in assay [12]. The inhibition in assay [13] was determined as 6.75%; in assay [14], 0.32%; in [15], 2.21%; in [16] it was 3.66%; in assay [17], 5.2%; in assay [18] it was 2.31%. The inhibition in assay [19] is 2.23%; in assay [20], 1.04%.
For the compound `COc1ccc2[nH]c3c4[nH]c5ccc(OC)cc5c4c4c(c3c2c1)C(=O)NC4=O`, the inhibition amounted to 3.1% in assay [1]; 4.06% in assay [2]; 5% in assay [3]; 0.17% in assay [4]; 3.22% in assay [5]; 1.85% in assay [6]. Besides, the inhibition in assay [7] is 3%; in assay [8] it was 3.64%; in [9], 4.91%; in [10], 2.31%; in assay [11], 6.02%; in [12] it was 2.56%. For the same compound, the inhibition came out at 7.55% in assay [13]; 1.11% in assay [14]; 2.57% in assay [15]; 2.91% in assay [16]; 3.6% in [17]; 5.12% in assay [18]. Further, the values for the inhibition in assay [19] and in assay [20] were 20.3% and 2.17%, respectively.
As to `CS(=O)(=O)CCNCc1ccc(-c2ccc3ncnc(Nc4ccc(OCc5ccccc5)c(C(F)(F)F)c4)c3c2)o1`, the inhibition in assay [1] is 4.2%; in assay [2], 3.19%; in [3], 2.56%; in assay [4], 0.28%; in [5], 1.7%; in [6], 6.22%. The inhibition in assay [7] was 8.37%; in assay [8] it was 2.59%; in [9], 4.6%; in assay [10], 0.51%; in assay [11], -3.61%; in assay [12] it was 2.38%. Besides, the inhibition in assay [13] was 3.96%; in assay [14], 0.23%; in assay [15], 1.58%; in assay [16], -1.88%; in assay [17], -4.19%; in [18] it was 0.79%. In addition, the inhibition in assay [19] is -2.13%; in [20] it was 0.57%.
Consider `CC(C)COC(=O)c1ccc2c(c1)/C(=C/Nc1ccc(S(N)(=O)=O)cc1)C(=O)N2`, for which the inhibition in [1] was 14.2%; in [2], -3.31%; in assay [3], 20.6%; in assay [4], 36.9%; in assay [5], 75.5%; in assay [6], 82%. Moreover, the inhibition stood at 86.6% in assay [7]; 66.2% in assay [8]; 82.7% in assay [9]; 43.8% in assay [10]; 90.8% in assay [11]; 24.7% in assay [12]. Moreover, the inhibition in [13] was 66.7%; in assay [14], 49.8%; in assay [15] it was 79.6%; in [16], 21.5%; in assay [17], 68.6%; in assay [18], 19.2%. For the same compound, the inhibition in assay [19] is 72.2%; in [20], -0.32%.
Turning to `COc1ccc2c(-c3ccnc(Nc4cccc(OC(F)(F)F)c4)n3)cnn2n1`, the inhibition came to 7.44% in assay [1]; 4.96% in [2]; 6.47% in assay [3]; 5.27% in [4]; 41.2% in assay [5]; 11.1% in assay [6]. In addition, the inhibition in assay [7] came out at 60.1%; in [8], 14.8%; in [9], 57%; in assay [10], 3.19%; in [11], 20.3%; in [12] it was 3.8%. Further, the inhibition was determined as 18% in [13]; 5.51% in assay [14]; 36.3% in assay [15]; 9.65% in assay [16]; 14.6% in assay [17]; 95.4% in [18]. In addition, the results for the inhibition in assay [19] and in assay [20] were 98.3% and 13.2%, respectively.
